Only some compounds are listed: those with a hit (about 2% of all), similar ones and a draw of the others.
ARNT TACC3 PPI: disruptors of ARNT/TACC3 protein interaction, primary screen, biochemical, AlphaScreen, single concentration. Transforming acidic coiled-coil-containing protein 3 (Homo sapiens), Q9Y6A5. AlphaScreen His-ARNT PAS-B/GST-TACC3 binding, luminescence; TACC3 fragment carries E629A point mutation. inhibition, % at 9.99 µM. hit rate 0.66% among 390,000;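 active = mean inhibition of replicates at least 50% and at least half of replicates each reaching 50%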;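 also: 0% = complete ARNT plus TACC3 wells and 100% = ARNT alone without TACC3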
DAGLB inhibitor: DAGLB lipase inhibitors, primary screen, biochemical, fluorescence, HTS; Diacylglycerol lipase-beta (Homo sapiens), Q8NCG7; HEK293T DAGLB membrane lysate, EnzChek fluorogenic substrate; inhibition, % at 5.17 µM; hit rate 0.059% among 340,000; AID 504411, 2011; in the data active = inhibition above about 34%;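 also: 0% = enzyme with vehicle and 100% = wells lacking enzyme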
NadD inh: inhibitors of S. aureus NadD, primary screen, biochemical, colorimetric, uHTS | Nicotinate-nucleotide adenylyltransferase NadD (Staphylococcus aureus N315) | purified NadD enzyme, colorimetric absorbance read-out | inhibition, % at 20 µM | hit rate 0.78% among 360,000 | AID 602399, 2012; in the data active = inhibition above about 26%
Neddylation inh: inhibitors of cullin neddylation, primary screen, biochemical, TR-FRET, uHTS, NAE and Ubc12. NEDD8-conjugating enzyme Ubc12 (Homo sapiens) + NEDD8-activating enzyme E1 regulatory …. inhibition, % at 25 µM. hit rate 0.58% among 360,000. AID 651699, 2012; in the data active = inhibition above about 36%
sPLA2-III inh: human group III sPLA2 inhibitors, primary screen, biochemical, QFRET, BODIPY PC-A2 liposome substrate. Group 3 secretory phospholipase A2 (Homo sapiens), Q9NZ20. QFRET BODIPY PC-A2 liposome hydrolysis, fluorescence. hit rate 0.56% among 370,000. AID 743126, 2013. inhibition, % at 12.2 µM;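 active = inhibition above mean plus 3 SD of compounds lying within the high and low control bounds, cut at about 19% in these data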;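 also: 0% = median of test compound wells and 100% = no enzyme DMSO wells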
Target sequence (Q9NZ20 whole entry, looked up): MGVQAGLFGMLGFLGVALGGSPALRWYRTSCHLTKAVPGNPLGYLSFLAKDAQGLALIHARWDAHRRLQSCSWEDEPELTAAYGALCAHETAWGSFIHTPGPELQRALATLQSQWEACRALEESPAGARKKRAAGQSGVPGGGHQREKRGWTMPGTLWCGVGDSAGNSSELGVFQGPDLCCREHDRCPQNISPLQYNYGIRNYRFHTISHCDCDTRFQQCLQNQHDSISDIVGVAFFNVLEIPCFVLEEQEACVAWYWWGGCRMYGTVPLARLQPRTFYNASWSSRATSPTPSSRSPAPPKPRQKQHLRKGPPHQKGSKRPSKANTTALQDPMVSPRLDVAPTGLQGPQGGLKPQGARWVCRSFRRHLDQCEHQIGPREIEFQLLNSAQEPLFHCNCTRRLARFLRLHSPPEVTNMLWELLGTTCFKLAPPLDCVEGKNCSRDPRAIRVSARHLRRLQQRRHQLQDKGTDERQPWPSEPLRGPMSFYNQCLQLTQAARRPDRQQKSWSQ
Neddyl inh conf: blockade of NEDD8 conjugation to cullin – biochemical, TR-FRET, single concentration, confirmation. shares compounds with Neddylation inh. TR-FRET cullin neddylation biochemical assay. calls only at 25 µM. hit rate 13% among 1,800. AID 652217, 2013; in the data active = inhibition above about 40%;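 also: neddylation substrate is the cullin 1 ring ligase complex with SKP2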
hGIII sPLA2 conf: human group III sPLA2 inhibitors, confirmation, biochemical, QFRET, triplicate; recombinant hGIII-sPLA2, BODIPY PC-A2 QFRET fluorescence; hit rate 34% among 2,000; shares compounds with sPLA2-III inh; inhibition, % at 12.2 µM;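 active = mean inhibition across triplicates above the hit cutoff set in the earlier primary screen, cut at about 19% in these data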;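 also: 0% = enzyme with DMSO and 100% = DMSO wells lacking enzyme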
BODIPY interf: 535nm fluorescence optical interference, confirmation, artefact control for HGIII-sPLA2 inhibitor project, biochemical, QFRET. inhibition, % at 12.2 µM. hit rate 8.5% among 2,000. shares compounds with sPLA2-III inh. BODIPY FL product fluorescence interference;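 active = average inhibition above the solvent-only control mean plus 3 SD, cut at about 6% in these data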;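 also: 0% = DMSO with substrate plus product and 100% = DMSO with substrate alone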
535nm interf DR: 535nm fluorescence optical interference, dose response, artefact control for HGIII-sPLA2 inhibitor project, biochemical, QFRET; BODIPY FL product fluorescence interference, cell-free; shares compounds with sPLA2-III inh; 240 tested, under 10 active; IC50, µM; AID 743455, 2014;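 active = IC50 at or below 10 µM; inactive = IC50 above 10 µM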
* = called active by the depositor; i = inactive; / = no result shown; + = active, no number.

SMILES	ARNT TACC3 PPI	DAGLB inhibitor	NadD inh	Neddylation inh	sPLA2-III inh	hGIII sPLA2 conf	BODIPY interf	others
CC(=O)[C@@H]1[C@@H]2C(=O)N(c3ccc(F)c(Cl)c3)C(=O)[C@@H]2C2c3ccccc3C=CN21 (some centres not stated)	/	/	/	/	-8	/	/
C[C@H](CO)N1C[C@H](C)[C@H](CN(C)Cc2ccc(Oc3ccccc3)cc2)Oc2ccc(NC(=O)Nc3cccc4ccccc34)cc2CC1=O	-3	0	23	-19	-7	/	/
NNC(=O)c1nc[nH]c1C(=O)Nc1ccccc1	-2	-3	4	0	27*	7	-3
O=C(NNC(=S)NC(=O)c1ccccc1[N+](=O)[O-])c1ccccc1[N+](=O)[O-]	1	2	6	-23	23*	24*	0
COc1ccc(S(=O)(=O)N(C)C[C@H]2Oc3cc(C#CC4CC4)ccc3S(=O)(=O)N([C@@H](C)CO)C[C@H]2C)cc1	7	/	/	/	/	/	/
COc1ccc(C(=O)NNC(=S)NC(=O)c2cccs2)cc1	24	2	4	3	21*	40*	2	535nm interf DR=>122
Oc1ccccc1/C=N/NC(=S)NCCc1ccccc1	5	2	-4	42*	20*	21*	7.3*	Neddyl inh conf=i
CC1CCCCC1NC(=O)CSC1=Nc2ccccc2C2CC=NN12 (configuration not stated)	/	-4	0	4	20*	-3	-18
CCCN1C[C@H](C)[C@@H](OC)CN(C)C(=O)c2cc(NC(=O)COC)ccc2OC[C@@H]1C	9	/	/	/	/	/	/
CCOC(=O)c1sc(NC(=O)CSc2n[nH]c(-c3ccncc3)n2)c(C#N)c1C	/	2	9	2	-7	/	/
CC(C)NC(=O)Nc1ccc2c(c1)C(=O)N([C@H](C)CO)C[C@@H](C)[C@H](CN(C)Cc1ccc(Cl)c(Cl)c1)OCCCC[C@H](C)O2	1	/	/	/	/	/	/
CCCCOc1ccc(-c2c(C#N)c(N)nc(SCC(N)=O)c2C#N)cc1	-3	0	-2	-437	46*	18	-8
O=C(Nc1ccccc1Oc1ccccc1)c1cc([N+](=O)[O-])ccc1Cl	-1	-5	-2	-32	23*	14	-5
CCOc1cccc2cc(-c3nnc(NCc4ccco4)s3)c(=O)oc12	-38	1	13	/	-6	/	/
CCCSc1nc(N)c2c3c(sc2n1)CN(C)CC3	15	4	14	28	/	/	/
O=C(O)CN(c1ccccn1)S(=O)(=O)c1ccc(Cl)cc1	-7	1	2	33	12	/	/
CSc1ccc(/C=N/NC(=O)c2ccc(-n3cnnn3)cc2)cc1	-7	4	3	49*	-1	/	/	Neddyl inh conf=i
CN(C)c1ccc(C=c2c3cc([N+](=O)[O-])ccc3n3c2cc(-c2ccccc2)[n+]3C)cc1	8	34	48*	-11	48*	98*	-9	535nm interf DR=>122
O=C(N[C@H]1CC[C@@H](CC(=O)N2CCOCC2)O[C@@H]1CO)c1ccccn1	-3	/	/	/	/	/	/
CC(=O)NCC1CCCN(Cc2cn(-c3ccccc3)nc2-c2ccc3c(c2)OCO3)C1 (configuration not stated)	-2	1	-4	40*	3	/	/	Neddyl inh conf=i
COCC#Cc1cnc2c(c1)C(=O)N([C@H](C)CO)C[C@@H](C)[C@@H](CN(C)S(=O)(=O)c1cn(C)cn1)O2	-8	/	/	/	/	/	/
CN1CCC[C@@H]1CCNC(=O)c1cccc2c1C(=O)c1ccc(N3CCCC3)cc1S2(=O)=O	0	-3	0	-66	78*	-21	-31
CCNC(=O)[C@@H]1[C@@H](CO)[C@@H]2Cn3c(ccc(-c4cncnc4)c3=O)[C@@H]2N1C(=O)c1ccccc1F	-1	/	/	/	/	/	/
CCCCN(CC)CCCNC(=O)c1cc2c(=O)n(C)c3ccccc3c2n1C	/	-2	-7	43*	3	/	/	Neddyl inh conf=i
COCCNC(=O)c1cnn2c(C(F)F)cc(-c3ccccc3)nc12	2	-1	-5	41*	0	/	/	Neddyl inh conf=i
SMILES	ARNT TACC3 PPI	DAGLB inhibitor	NadD inh	Neddylation inh	sPLA2-III inh	hGIII sPLA2 conf	BODIPY interf	others
CCCN(C)C[C@H]1OCCCC[C@@H](C)Oc2ccc(NC(=O)NC(C)C)cc2C(=O)N([C@@H](C)CO)C[C@H]1C	6	/	/	/	/	/	/
O=C(N/N=C/c1ccccc1O)C1CC(=O)N(c2ccc(Cl)cc2)C1 (configuration not stated)	3	2	4	51*	-4	/	/
Cc1onc(-c2c(Cl)cccc2Cl)c1C(=O)N/N=C(\N)COc1ccc(Cl)cc1	19	-12	11	-8	28*	31*	0	535nm interf DR=>122
Cc1noc(C)c1NC(=O)N(C)C[C@@H]1Oc2ccc(NC(=O)NC3CCCCC3)cc2C(=O)N([C@@H](C)CO)C[C@@H]1C	-4	/	/	/	/	/	/
O=c1[nH]c2cc3c(cc2cc1CN(Cc1cccnc1)C(=S)NCc1ccco1)OCO3	-4	1	-3	14	-2	/	/
COC(=O)c1sccc1NC(=S)Nc1cc(C)cc(C)c1	16	-3	-1	-20	23*	15	-4
COc1ccc(C(C)C)cc1-c1cccc2nncn12	/	/	3	45*	21*	5	-6	Neddyl inh conf=i
CCCCNC(=S)NNC(=O)c1c(Cl)c(C)nn1C	-6	1	3	-10	5	/	/
Cc1ccc(C2NC(=O)c3c(sc4c3CCN(C)C4)N2)o1 (configuration not stated)	4	-8	-6	43*	-2	/	/	Neddyl inh conf=i
C=C(C)c1cccc(C(C)(C)NC(=O)Nc2cc(C)ccc2OC)c1	1	-9	-1	-5	-11	/	/
CCN(CC)S(=O)(=O)c1ccc(C)c(NC(=S)NNC(=O)C2CC2)c1	-24	3	-6	-11	20*	23*	-6
C[C@@H]1CCCCO[C@H](CN(C)S(=O)(=O)c2cn(C)cn2)[C@@H](C)CN([C@H](C)CO)C(=O)c2cc(NC(=O)C3CCCCC3)ccc2O1	-10	/	/	/	/	/	/
CCCNC(=O)COC(=O)c1cc2c(=O)n3ccccc3nc2s1	-6	0	4	/	19*	-4	-4

Screens deposited in PubChem by several laboratories.
